# Measured values published in paper PMC11062922 (Nature Chemical Biology, 2023).
# Like-named read-outs stand apart in the source and are kept apart here.
# Tests used:
# CLK1 = test system: CLK1; set-up: species or system human, MV4-11 + K-562 + COLO205 + SK-N-BE2 + OVCAR-8; settings: read-out: apparent Kd; compound concentrations:100 nM and 1000 nM (sheet 'Samples'); n = 1
# CLK2 = test system: CLK2; set-up: species or system human, MV4-11 + K-562 + COLO205 + SK-N-BE2 + OVCAR-8; settings: read-out: apparent Kd; compound concentrations:100 nM and 1000 nM (sheet 'Samples'); n = 1
# CLK4 = test system: CLK4; set-up: species or system human, MV4-11 + K-562 + COLO205 + SK-N-BE2 + OVCAR-8; settings: read-out: apparent Kd; compound concentrations:100 nM and 1000 nM (sheet 'Samples'); n = 1
# GAK = test system: GAK; set-up: species or system human, MV4-11 + K-562 + COLO205 + SK-N-BE2 + OVCAR-8; settings: read-out: apparent Kd, n = 1
# MAPK10 = test system: MAPK10; set-up: species or system human, MV4-11 + K-562 + COLO205 + SK-N-BE2 + OVCAR-8; settings: read-out: apparent Kd, n = 1
# MAPK8 = test system: MAPK8; set-up: species or system human, MV4-11 + K-562 + COLO205 + SK-N-BE2 + OVCAR-8; settings: read-out: apparent Kd; compound concentrations:100 nM and 1000 nM (sheet 'Samples'); n = 1
# MAPK9 = test system: MAPK9; set-up: species or system human, MV4-11 + K-562 + COLO205 + SK-N-BE2 + OVCAR-8; settings: read-out: apparent Kd, n = 1
# PTK2B = test system: PTK2B; set-up: species or system human, MV4-11 + K-562 + COLO205 + SK-N-BE2 + OVCAR-8; settings: read-out: apparent Kd, n = 1
# PTK2 = test system: PTK2; set-up: species or system human, MV4-11 + K-562 + COLO205 + SK-N-BE2 + OVCAR-8; settings: read-out: apparent Kd; compound concentrations:100 nM and 1000 nM (sheet 'Samples'); n = 1
# TNK1 = test system: TNK1; set-up: species or system human, MV4-11 + K-562 + COLO205 + SK-N-BE2 + OVCAR-8; settings: read-out: apparent Kd, n = 1
# TTK = test system: TTK; set-up: species or system human, MV4-11 + K-562 + COLO205 + SK-N-BE2 + OVCAR-8; settings: read-out: apparent Kd; compound concentrations:100 nM and 1000 nM (sheet 'Samples'); n = 1
# CDKL5 = test system: CDKL5; set-up: species or system human, MV4-11 + K-562 + COLO205 + SK-N-BE2 + OVCAR-8; settings: read-out: apparent Kd; compound concentrations: 100 nM and 1000 nM (sheet 'Samples'), CATDS: 0.29608844643475601; n = 1
# ERBB3 = test system: ERBB3; set-up: species or system human, MV4-11 + K-562 + COLO205 + SK-N-BE2 + OVCAR-8; settings: read-out: apparent Kd; compound concentrations: 100 nM and 1000 nM (sheet 'Samples'), CATDS: 0.345701208148325; n = 1
# MYLK3 = test system: MYLK3; set-up: species or system human, MV4-11 + K-562 + COLO205 + SK-N-BE2 + OVCAR-8; settings: read-out: apparent Kd; compound concentrations: 100 nM and 1000 nM (sheet 'Samples'), CATDS: 0.366305815038865; n = 1
# CDK7 = test system: CDK7; set-up: species or system human, MV4-11 + K-562 + COLO205 + SK-N-BE2 + OVCAR-8; settings: read-out: apparent Kd, compound concentrations: 100 nM and 1000 nM (sheet 'Samples'), n = 1
# ERCC2 = test system: ERCC2; set-up: species or system human, MV4-11 + K-562 + COLO205 + SK-N-BE2 + OVCAR-8; settings: read-out: apparent Kd, compound concentrations: 100 nM and 1000 nM (sheet 'Samples'), n = 1
# FER = test system: FER; set-up: species or system human, MV4-11 + K-562 + COLO205 + SK-N-BE2 + OVCAR-8; settings: read-out: apparent Kd, compound concentrations: 100 nM and 1000 nM (sheet 'Samples'), n = 1
# MAPK14 = test system: MAPK14; set-up: species or system human, MV4-11 + K-562 + COLO205 + SK-N-BE2 + OVCAR-8; settings: read-out: apparent Kd; compound concentrations: 100 nM and 1000 nM (sheet 'Samples'), CATDS: 6.3546758887955801E-2; n = 1
# MAPKAPK2 = test system: MAPKAPK2; set-up: species or system human, MV4-11 + K-562 + COLO205 + SK-N-BE2 + OVCAR-8; settings: read-out: apparent Kd; compound concentrations: 100 nM and 1000 nM (sheet 'Samples'), CATDS: 6.9359248510779001E-2; n = 1
# NLK = test system: NLK; set-up: species or system human, MV4-11 + K-562 + COLO205 + SK-N-BE2 + OVCAR-8; settings: read-out: apparent Kd; compound concentrations: 100 nM and 1000 nM (sheet 'Samples'), CATDS: 0.64871625608349803; n = 1
# PAK4 = test system: PAK4; set-up: species or system human, MV4-11 + K-562 + COLO205 + SK-N-BE2 + OVCAR-8; settings: read-out: apparent Kd; compound concentrations: 100 nM and 1000 nM (sheet 'Samples'), CATDS: 5.1367607354333399E-2; n = 1
# PIP4K2C = test system: PIP4K2C; set-up: species or system human, MV4-11 + K-562 + COLO205 + SK-N-BE2 + OVCAR-8; settings: read-out: apparent Kd; compound concentrations: 100 nM and 1000 nM (sheet 'Samples'), CATDS: 6.1444231758823603E-2; n = 1
# Q6ZSR9 = Q6ZSR9 (human, UniProt Q6ZSR9); set-up: species or system MV4-11 + K-562 + COLO205 + SK-N-BE2 + OVCAR-8; settings: read-out: apparent Kd; compound concentrations: 100 nM and 1000 nM (sheet 'Samples'), CATDS: 4.2380052385305601E-2; n = 1
# Chain of Q6ZSR9 (Q6ZSR9 whole entry, looked up): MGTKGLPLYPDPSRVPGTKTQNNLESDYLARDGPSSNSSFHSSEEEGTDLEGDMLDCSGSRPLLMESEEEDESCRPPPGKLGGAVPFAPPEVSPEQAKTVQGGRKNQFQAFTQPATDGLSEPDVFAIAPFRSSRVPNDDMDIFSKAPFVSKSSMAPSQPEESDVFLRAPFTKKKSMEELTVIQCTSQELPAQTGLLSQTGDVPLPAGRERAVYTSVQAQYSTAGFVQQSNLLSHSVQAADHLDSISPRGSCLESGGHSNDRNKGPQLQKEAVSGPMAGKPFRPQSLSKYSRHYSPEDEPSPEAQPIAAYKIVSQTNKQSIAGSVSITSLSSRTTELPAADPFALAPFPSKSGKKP
# SIK2 = test system: SIK2; set-up: species or system human, MV4-11 + K-562 + COLO205 + SK-N-BE2 + OVCAR-8; settings: read-out: apparent Kd; compound concentrations: 100 nM and 1000 nM (sheet 'Samples'), CATDS: 4.6797026760186898E-2; n = 1
# STK3 = test system: STK3; set-up: species or system human, MV4-11 + K-562 + COLO205 + SK-N-BE2 + OVCAR-8; settings: read-out: apparent Kd; compound concentrations: 100 nM and 1000 nM (sheet 'Samples'), CATDS: 4.17809647402431E-2; n = 1
# STK4 = test system: STK4; set-up: species or system human, MV4-11 + K-562 + COLO205 + SK-N-BE2 + OVCAR-8; settings: read-out: apparent Kd; compound concentrations: 100 nM and 1000 nM (sheet 'Samples'), CATDS: 4.6786088352923701E-2; n = 1
# TNK2 = test system: TNK2; set-up: species or system human, MV4-11 + K-562 + COLO205 + SK-N-BE2 + OVCAR-8; settings: read-out: apparent Kd, compound concentrations: 100 nM and 1000 nM (sheet 'Samples'), n = 1
# EPHA5 = test system: EPHA5; set-up: species or system human, MV4-11 + K-562 + COLO205 + SK-N-BE2 + OVCAR-8; settings: read-out: apparent Kd; compound concentrations: 100 nM and 1000 nM (sheet 'Samples'), CATDS: 7.2696381065974702E-2; n = 1
# EPHB4 = test system: EPHB4; set-up: species or system human, MV4-11 + K-562 + COLO205 + SK-N-BE2 + OVCAR-8; settings: read-out: apparent Kd; compound concentrations: 100 nM and 1000 nM (sheet 'Samples'), CATDS: 7.5541211933236804E-2; n = 1
# GSK3A = test system: GSK3A; set-up: species or system human, MV4-11 + K-562 + COLO205 + SK-N-BE2 + OVCAR-8; settings: read-out: apparent Kd; compound concentrations: 100 nM and 1000 nM (sheet 'Samples'), CATDS: 7.5555777377750599E-2; n = 1
# PIK3C3 = test system: PIK3C3; set-up: species or system human, MV4-11 + K-562 + COLO205 + SK-N-BE2 + OVCAR-8; settings: read-out: apparent Kd; compound concentrations: 100 nM and 1000 nM (sheet 'Samples'), CATDS: 0.106578843558364; n = 1
# PIK3CB = test system: PIK3CB; set-up: species or system human, MV4-11 + K-562 + COLO205 + SK-N-BE2 + OVCAR-8; settings: read-out: apparent Kd; compound concentrations: 100 nM and 1000 nM (sheet 'Samples'), CATDS: 0.68027770173125801; n = 1
# [1] = compound concentrations:100 nM and 1000 nM (sheet 'Samples')
compound,measurement,setting,value
COc1cc(N2CCN(C(C)C)CC2)ccc1Nc1nc(Nc2ccc(F)cc2C(=O)NC[C@@H](O)CO)c2cc[nH]c2n1 [GSK1392956A],potency estimated from few doses,CLK1,415 nM
same,potency estimated from few doses,CLK2,811 nM
same,potency estimated from few doses,CLK4,684 nM
same,potency estimated from few doses,GAK; [1],50.4 nM
same,potency estimated from few doses,MAPK10; [1],92.1 nM
same,potency estimated from few doses,MAPK8,140 nM
same,potency estimated from few doses,MAPK9; [1],531 nM
same,potency estimated from few doses,PTK2B; [1],188 nM
same,potency estimated from few doses,PTK2,370 nM
same,potency estimated from few doses,TNK1; [1],577 nM
same,potency estimated from few doses,TTK,53 nM
COc1cccc(-n2ncc3c(N/N=C/c4ccc(F)cc4)ncnc32)c1 [GW817396X],potency estimated from few doses,CDKL5,2110 nM
same,potency estimated from few doses,ERBB3,1520 nM
same,potency estimated from few doses,MYLK3,1360 nM
Cl.Cn1c(=O)c(Oc2cccc(F)c2)cc2cnc(NC3CCOCC3)nc21 [RO3304774-001],potency estimated from few doses,CDK7; CATDS: 4.9338137384748702E-2,1360 nM
same,potency estimated from few doses,ERCC2; CATDS: 5.1368063894958502E-2,1240 nM
same,potency estimated from few doses,FER; CATDS: 5.6215291988472402E-2,1010 nM
same,potency estimated from few doses,"GAK; compound concentrations: 100 nM and 1000 nM (sheet 'Samples'), CATDS: 4.9289180471638903E-2",1370 nM
same,potency estimated from few doses,"MAPK10; compound concentrations: 100 nM and 1000 nM (sheet 'Samples'), CATDS: 5.8204150926545503E-2",939 nM
same,potency estimated from few doses,MAPK14,786 nM
same,potency estimated from few doses,"MAPK9; compound concentrations: 100 nM and 1000 nM (sheet 'Samples'), CATDS: 5.1291573819888199E-2",1240 nM
same,potency estimated from few doses,MAPKAPK2,665 nM
same,potency estimated from few doses,NLK,17.9 nM
same,potency estimated from few doses,PAK4,1240 nM
same,potency estimated from few doses,PIP4K2C,840 nM
same,potency estimated from few doses,"PTK2B; compound concentrations: 100 nM and 1000 nM (sheet 'Samples'), CATDS: 5.2093058874082297E-2",1200 nM
same,potency estimated from few doses,Q6ZSR9,2060 nM
same,potency estimated from few doses,SIK2,1560 nM
same,potency estimated from few doses,STK3,2160 nM
same,potency estimated from few doses,STK4,1560 nM
same,potency estimated from few doses,"TNK1; compound concentrations: 100 nM and 1000 nM (sheet 'Samples'), CATDS: 5.4278066670988299E-2",1090 nM
same,potency estimated from few doses,TNK2; CATDS: 7.0528629271619694E-2,645 nM
O=c1cc(N2CCOCC2)nc2n(Cc3cccc(Cl)c3Cl)ccn12 [GSK2286295A],potency estimated from few doses,CDK7; CATDS: 8.4335056049156601E-2,923 nM
same,potency estimated from few doses,EPHA5,1360 nM
same,potency estimated from few doses,EPHB4,1220 nM
same,potency estimated from few doses,ERCC2; CATDS: 9.6102785253179598E-2,687 nM
same,potency estimated from few doses,FER; CATDS: 7.77606230380051E-2,1130 nM
same,potency estimated from few doses,"GAK; compound concentrations: 100 nM and 1000 nM (sheet 'Samples'), CATDS: 7.8204164782115004E-2",1110 nM
same,potency estimated from few doses,GSK3A,1220 nM
same,potency estimated from few doses,PIK3C3,554 nM
same,potency estimated from few doses,PIK3CB,21.8 nM
same,potency estimated from few doses,"TNK1; compound concentrations: 100 nM and 1000 nM (sheet 'Samples'), CATDS: 9.2477692433592898E-2",747 nM
same,potency estimated from few doses,TNK2; CATDS: 8.9325991753534395E-2,807 nM
